Measurements taken from PubChem BioAssay AID651953 (The Scripps Research Institute Molecular Screening Center, 2012).
The whole screen tested about 2,400 compounds, of which about 430 (18%) were called active. A selection follows. A number with no mark means an inactive call. Cut-off read from the data, not from the text of the source: active = activation above about 12%; inactive = the rest.

Test: nonspecific calcium signal increase, Ga16 cells – cell-based, fluorescence, counter-screen for TAAR1 antagonist project (AID 651953);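 note: 0% = vehicle wells and 100% = saturating stimulus response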
Conditions: Ga16-expressing cells, agonist counterscreen, at 3 µM, stronger effect = higher value

Row | SMILES | activation
1 | CC(C)Oc1cc(F)ccc1-c1cc(C(=O)Nc2ccc(F)cc2)[nH]n1 | 5.64%
2 | Cc1nc(N2CCN(c3ccccn3)CC2)c2c(C)c(C(=O)Nc3ccc(F)cc3)sc2n1 | 8.75%
3 | CSc1ncnc2c1ncn2CC(=O)C1CCC2C3CCC4=CC(=O)CCC4(C)C3CCC12C (stereo not given) | 15.7% (active)
4 | NNC(=O)CNC(c1ccccc1)c1cc(Cl)ccc1NC(=O)c1ccccc1 (stereo not given) | 9.38%
5 | CCNS(=O)(=O)c1ccc(CCC(=O)N2CCN(c3cc(Cl)ccc3C)CC2)cc1 | 11.5% (active)
6 | Cc1cccc(NC(=O)c2ccc(COc3ccccc3[N+](=O)[O-])o2)n1 | 4.04%
7 | COc1ccc(NC(=O)c2cc(-c3ccc(C)o3)nc3ccccc23)cc1 | 8.64%
8 | O=S(=O)(c1cccs1)N1CCCc2nc(-c3ccc(Br)cc3)ccc21 | 5.49%
9 | CSCCC(NC(=O)COc1ccccc1)C(=O)OCCOc1ccc(Br)cc1 (stereo not given) | 4.3%
10 | CSC(=S)N/N=C/c1c[nH]c2ccccc12 | 6.16%
11 | COc1ccc(C(=O)Nc2ccccc2C(=O)N/N=C/c2ccc(O)c(OC)c2)cc1 | 7.09%
12 | CCOC(=O)C1=C(NC(=S)NC(=O)c2ccccc2)c2ccccc2CC1(C)C | 11.8% (active)
13 | CCOc1ccc(N2CC(C(=O)N/N=C/c3sccc3C)CC2=O)cc1 (stereo not given) | 1%
14 | COC(=O)[C@@]1(Sc2ccc(C)cc2)CC(=O)N(c2cccc(SC)c2)[C@@H]1c1ccccc1 | 7.65%
15 | CN(c1ccccc1)S(=O)(=O)c1cc(C(=O)Nc2nc3ccccc3[nH]2)ccc1Cl | 8.92%
16 | COc1ccc(C(=O)Nc2cccc(NC(=O)c3ccc(OC)cc3OC)n2)c(OC)c1 | 8.74%
17 | CCN1CCc2c(C#N)c(NCc3ccccc3)nc(NCCO)c2C1 | 4.39%
18 | COc1cc(/C=C2/C(=O)ON=C2C)ccc1OCc1ccccc1F | 12.4% (active)
19 | Cc1onc(-c2c(F)cccc2Cl)c1C(=O)Nc1cccc(S(=O)(=O)N2CCCCC2)c1 | 9.53%
20 | O=C(COC(=O)c1ccccc1SCC(=O)N1CCCC1)Nc1ccccc1OC(F)F | 9.11%
21 | COc1ccc(NC(=O)C2CCCN(S(=O)(=O)c3cccc4cccnc34)C2)cc1OC (stereo not given) | 7.3%
22 | O=C(O)c1ccc(NC(=O)c2cn(-c3ccccc3)nc2-c2ccc(Cl)cc2)cc1 | 3.12%
23 | CC(=O)Nc1ccc(NC(=O)COC(=O)C2CCC(C(C)(C)C)CC2)cc1 (stereo not given) | 12.5% (active)
24 | CSCCC(NC(=O)COc1ccccc1)C(=O)OCC(=O)c1cc2ccccc2o1 (stereo not given) | 7.36%
25 | COc1ccc(-c2nn(-c3ccccc3)cc2C(=O)Nc2nccs2)cc1OC | 7.16%
26 | COc1ccc(CCNC(=O)C(=O)NCC2OCCN2S(=O)(=O)c2ccc(OC)c(C)c2)cc1 (stereo not given) | 7.62%
27 | CCOC(=O)C1C(c2ccc(OC)c(OC)c2)c2c([nH][nH]c2=O)CC1(C)O (stereo not given) | 3.55%
28 | COC(=O)Cc1nnn2c1[C@H](C)[C@H](c1ccccc1[N+](=O)[O-])OCC2 | -1.09%
29 | CNC(=O)c1ccsc1NC(=O)c1ccc(S(=O)(=O)N2CCc3ccccc32)cc1 | 9.94%
30 | Cc1ccc(C)c(N2CCN(C(=O)CCCCCn3c(=S)[nH]c4ccc(N5CCOCC5)cc4c3=O)CC2)c1 | 8.79%
